Reference: PubChem BioAssay (NCI)
About 79,000 compounds went through this panel and 15% of them were active in at least one assay; those are over-represented in the sample as a whole. Cut-off read from the data, not from the text of the source: active = growth inhibition above about 70%; inactive = the rest.

Columns and labels:
[1] = NCI Yeast Anticancer Drug Screen. Data for the rad50 strain (AID 155);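 note: 0% = growth of vehicle-only cultures of the same strain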; conditions: S. cerevisiae rad50 strain growth inhibition; at 50.0 µM; hits give high values
Summary of the method: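 Compounds were tested on a yeast strain with an engineered DNA damage repair alteration; the reported value is growth inhibition normalised to vehicle treatment.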

[2] = NCI Yeast Anticancer Drug Screen. Data for the mec2-1 strain (AID 157); conditions: S. cerevisiae mec2-1 strain, at 50.0 µM, hits give high values
Summary of the method: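 Test agents were screened against the mec2-1 yeast strain, with defined DNA repair or cell cycle alteration. Growth was scored as inhibition against vehicle-only controls.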

[3] = NCI Yeast Anticancer Drug Screen. Data for the sgs1 mgt1 strain (AID 161);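 note: 0% = growth of cultures given vehicle only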; conditions: S. cerevisiae sgs1 mgt1 strain, at 50.0 µM, hits give high values
Summary of the method: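 Inhibition of yeast growth, normalised to vehicle-treated controls, is reported for a strain bearing genetic alterations in DNA damage repair.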

[4] = NCI Yeast Anticancer Drug Screen. Data for the cln2 rad14 strain (AID 165);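 note: 0% = growth equal to vehicle treated cultures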; conditions: S. cerevisiae cln2 rad14 strain, at 50.0 µM, hits give high values
Summary of the method: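 Growth of compound-exposed yeast (cln2 rad14 genotype) measured and expressed as inhibition relative to vehicle.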

[5] = NCI Yeast Anticancer Drug Screen. Data for the bub3 strain (AID 167); conditions: S. cerevisiae bub3 mutant strain, at 50.0 µM, hits give high values
Summary of the method: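 Growth of a checkpoint-deficient yeast mutant is measured after compound exposure. Values represent inhibition relative to vehicle.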

[6] = NCI Yeast Anticancer Drug Screen. Data for the mlh1 rad18 strain (AID 175); conditions: S. cerevisiae mlh1 rad18 strain growth inhibition; at 50.0 µM; hits give high values
Summary of the method: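 In this whole-cell yeast screen, a strain with altered DNA damage repair is challenged with compound, and its growth is measured against matched vehicle-treated controls.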

Measured: growth inhibition

CC(=O)N(Cl)c1ccc(N=Nc2ccccc2)cc1F
inactive: [1] 24.5% | [2] 15.1% | [3] 32.5% | [4] -9.7% | [5] -7.7% | [6] 6.8%

CC(C)=CC1C(CBr)C1(C)C (stereo unspecified)
inactive: [1] 2.3% | [2] -15.2% | [3] -12.2% | [4] -26.2% | [5] -10.1% | [6] -11%

Br/C=C/c1ccccc1
inactive: [1] 23.6% | [2] 11.3% | [3] 0.6% | [4] -14.7% | [5] 5.85% | [6] 46.1%

CC(C)CC(NC(=O)CN)C(=O)O (stereo unspecified)
inactive: [1] -1.85% | [2] 2.4% | [3] -1.1% | [4] -7.2% | [5] -6% | [6] -0.85%

CC(=O)OCC1OC(n2c3c(cc(C#N)c2=S)CCCCCC3)C(OC(C)=O)C(OC(C)=O)C1OC(C)=O (stereo unspecified)
inactive: [1] 22.2% | [2] 4.45% | [3] 12.1% | [4] -12.8% | [5] -4% | [6] 33.4%

CSc1nc2c(ncn2C2OCC(O)C(O)C2O)c(=O)n1C (stereo unspecified)
inactive: [1] 12% | [2] 7.7% | [3] -24.2% | [4] 29.6% | [5] -4.35% | [6] 15.6%

Cc1[nH]nc2c(=O)n(N)nnc12
inactive: [1] 18.4% | [2] 7.3% | [3] 0.35% | [4] -16.9% | [5] -15.8% | [6] 26.4%

COc1ccc(CC2OCCC3c4ccccc4NC23)cc1OC (stereo unspecified)
inactive: [1] -3.2% | [2] -3.5% | [3] 0.7% | [4] -10.2% | [5] 3% | [6] -2.05%

C[Si](C)(C)CCCO
inactive: [1] 0.25% | [2] 17.8% | [3] 3.3% | [4] 6.9% | [5] 9.25% | [6] 10%

CCc1nnc(CC)n1NC(=O)Nc1ccc(C)cc1
inactive: [1] -5.1% | [2] -14.5% | [3] -3.75% | [4] 7.05% | [5] -7.65% | [6] 1.25%

CC(=O)Nc1nc(Cl)c2cc[nH]c2n1
inactive: [1] -1.05% | [2] 2.5% | [3] -5.5% | [4] -10.3% | [5] -11.9% | [6] -11.6%

CCOC(=O)c1[nH]c2nc(N)ncc2c(=O)c1C
inactive: [1] -0.15% | [2] -0.95% | [3] -0.15% | [4] 43.6% | [5] 12.8% | [6] 11.7%

CCOC(=O)c1cnc(-n2[nH]c(C)c(CCO)c2=O)[nH]c1=O
inactive: [1] -11.2% | [2] -46.9% | [3] -33.1% | [4] -6.15% | [5] -8.9% | [6] -37%

Cc1ccc(C(C)(O)C2CC2)cc1 (stereo unspecified)
inactive: [1] -11.4% | [2] -33.8% | [3] -18.4% | [4] 18.6% | [5] -35.8% | [6] 18.1%

Cc1cccc(C)c1NC(=O)C(=O)CC(=O)CO
inactive: [1] -9.45% | [2] -18.3% | [3] 14.1% | [4] 10.8% | [5] 21% | [6] -6.25%

O=C1CC2C(O)OC(O)C(C1)N2C(=O)OCC(Cl)(Cl)Cl (stereo unspecified)
inactive: [1] 10.8% | [2] -15.9% | [3] -8.55% | [4] 12.6% | [5] -17.4% | [6] -6.6%

Nc1nc(Cc2ccccc2)cs1
inactive: [1] 24.7% | [2] 24.7% | [3] 16.1% | [4] 7.5% | [5] 3.35% | [6] 12.6%

NC(=O)NCC(N)C(=O)O (stereo unspecified)
inactive: [1] -4.75% | [2] -5.2% | [3] -2.3% | [4] 1.55% | [5] 1.55% | [6] -1.9%

CNS(=O)(=O)c1ccc(Cl)cc1
inactive: [1] 29.9% | [2] 11.7% | [3] 13.9% | [4] 13.3% | [5] 5.9% | [6] 20.1%

O=C1c2ccccc2-c2ccc(-c3ccc4c5c(cccc35)C(=O)c3ccccc3-4)c3cccc1c23
inactive: [1] -21.9% | [2] -27.6% | [3] -7.9% | [4] -0.85% | [5] -31.3% | [6] -34.2%

CC1C(c2ccccc2)=CCON1c1ccccc1 (stereo unspecified)
inactive: [1] -2.9% | [2] -16.6% | [3] -24.4% | [4] 13.4% | [5] -3.75% | [6] -28.1%
